Several values for one entry are separate records, joined by “and”; a condition that tells them apart may be missing. Identical values can stand only once. Results filed as inconclusive are left out. A structure can be active in one record and inactive in another. Activity calls are given as the source filed them. Unless noted, calls follow the shape of the dose curve; as a rule, active = well fitted curve in the direction sought with a large enough effect in the repeat runs; inconclusive = weak or mixed curves; inactive = no such curve, though single readings can be large; an effect the other way counts as inactive or inconclusive.
Assays:
[1] = qHTS assay to test for compound auto fluorescence at 535 nm (green) in HEK293 cells (AID 720680)
[2] = qHTS assay to test for compound auto fluorescence at 460 nm (blue) in HEK293 cell free culture (AID 720681)
How it was run: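 Test compounds were pinned into cell-free culture medium (DMEM with 10% FBS) and fluorescence was read directly at Ex/Em 405/460 nm. Signals were expressed as fluorescence equivalents of triamterene, with DMSO vehicle as control.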

[3] = qHTS assay to test for compound auto fluorescence at 535 nm (green) in HEK293 cell free culture (AID 720682)
How it was run: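 Cell-free medium (DMEM, 10% FBS) receives compound or DMSO by pintool. Plate read directly at Ex 485/Em 535 nm. Signal converted to fluorescein equivalency.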

[4] = qHTS assay to test for compound auto fluorescence at 590 nm (red) in HepG2 cell free culture (AID 720684)
How it was run: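 Measured in medium alone (MEM containing 10% FBS) following pintool addition of compound; emission at 590 nm with 540 nm excitation, referenced to Rose Bengal sodium.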

[5] = qHTS assay to test for compound auto fluorescence at 460 nm (blue) in HepG2 cell free culture (AID 720685)
How it was run: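 Compound (23 nL) or DMSO pinned into cell-free MEM with 10% FBS; blue fluorescence read at 405/460 nm excitation/emission, expressed as auto-fluorescence equivalency to triamterene.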

[6] = qHTS assay to test for compound auto fluorescence at 535 nm (green) in HepG2 cell free culture (AID 720686)
[7] = qHTS assay to test for compound auto fluorescence at 460 nm (blue) in HepG2 cells (AID 720687)
How it was run: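 Cells (2,000/well in MEM with 10% FBS) attached overnight at 37 C, then were exposed to compound or DMSO for 1 hr at 37 C, 5% CO2. Fluorescence read at Ex/Em 405/460 nm, expressed as triamterene-equivalent signal.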

[8] = qHTS assay to identify small molecule antagonists of the glucocorticoid receptor (GR) signaling pathway - cell viability counter screen (AID 720693); also: nearly all actives have a fitted effect of over 55% in size
[9] = qHTS assay for identifying genotoxic compounds that show differential cytotoxicity against isogenic chicken DT40 cell lines with known DNA damage response pathways - wild type cell line (AID 743012); also: nearly all actives have a fitted effect of over 60% in size
How it was run: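 First, wild type DT40 cells were plated at 300 per well and equilibrated about 0.5 h at 37 C/5% CO2. Next, compounds in DMSO were added and exposure lasted 40 h. Finally, CellTiter-Glo was added for 30 min at room temperature and luminescence recorded.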

[10] = qHTS assay for identifying genotoxic compounds that show differential cytotoxicity against isogenic chicken DT40 cell lines with known DNA damage response pathways - Rev3 mutant cell line (AID 743014); also: nearly all actives have a fitted effect of over 55% in size; also: potency is read from the fitted curve at half-maximal effect
[11] = qHTS assay for identifying genotoxic compounds that show differential cytotoxicity against isogenic chicken DT40 cell lines with known DNA damage response pathways - Rad54/Ku70 mutant cell line (AID 743015); also: nearly all actives have a fitted effect of over 60% in size; also: potency is read from the fitted curve at half-maximal effect
[12] = qHTS assay to identify small molecule antagonists of the androgen receptor (AR) signaling pathway - cell viability counter screen (AID 743033; also: nearly all actives have a fitted effect of over 45% in size)
[13] = qHTS assay to identify small molecule antagonists of the androgen receptor (AR) signaling pathway using the MDA cell line - cell viability counter screen (AID 743041; also: nearly all actives have a fitted effect of over 45% in size)
How it was run: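 Viability counter screen run alongside the AR antagonist reporter: cells seeded 5 h before compound, R1881 added, 16 h incubation at 37C without CO2, fluorescent CellTiter-Fluor signal quantified.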

[14] = target: Glucocorticoid receptor (Homo sapiens) (UniProt P04150); experiment: qHTS assay to identify small molecule agonists of the glucocorticoid receptor (GR) signaling pathway (AID 720691; active = well fitted activation curve with a large enough effect in the signal ratio in the repeat runs, not every such curve was filed as active; the % refers to the signal ratio)
Sequence of Glucocorticoid receptor (Homo sapiens) (P04150 whole entry, looked up): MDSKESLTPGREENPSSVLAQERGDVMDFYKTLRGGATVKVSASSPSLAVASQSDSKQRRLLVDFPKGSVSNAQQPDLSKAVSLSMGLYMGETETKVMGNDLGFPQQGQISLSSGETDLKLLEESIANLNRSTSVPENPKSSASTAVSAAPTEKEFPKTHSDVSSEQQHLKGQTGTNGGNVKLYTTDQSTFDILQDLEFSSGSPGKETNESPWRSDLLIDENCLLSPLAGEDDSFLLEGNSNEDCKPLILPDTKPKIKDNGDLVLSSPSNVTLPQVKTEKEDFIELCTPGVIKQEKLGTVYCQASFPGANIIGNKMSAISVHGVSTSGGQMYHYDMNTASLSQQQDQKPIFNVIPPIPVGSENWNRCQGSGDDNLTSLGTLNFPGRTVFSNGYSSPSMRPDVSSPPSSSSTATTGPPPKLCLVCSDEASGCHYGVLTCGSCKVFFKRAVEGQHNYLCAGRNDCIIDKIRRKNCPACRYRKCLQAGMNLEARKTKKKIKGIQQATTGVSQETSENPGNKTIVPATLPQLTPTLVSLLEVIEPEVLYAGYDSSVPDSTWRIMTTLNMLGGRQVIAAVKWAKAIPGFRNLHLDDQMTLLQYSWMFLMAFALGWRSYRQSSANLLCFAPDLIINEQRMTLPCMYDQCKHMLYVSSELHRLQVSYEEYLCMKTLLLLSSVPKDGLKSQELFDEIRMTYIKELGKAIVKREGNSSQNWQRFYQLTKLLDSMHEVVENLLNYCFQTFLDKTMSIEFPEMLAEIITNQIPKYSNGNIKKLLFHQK
How it was run: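 qHTS in GR-bla HeLa cells: 4 h settling at 37 C/5% CO2, 18 h compound incubation at 37 C, 2 h LiveBLAzer B/G FRET substrate at room temperature, fluorescence intensity measured.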

[15] = target: Glucocorticoid receptor (Homo sapiens) (UniProt P04150); experiment: qHTS assay to identify small molecule antagonists of the glucocorticoid receptor (GR) signaling pathway (AID 720692; active = well fitted inhibition curve with a large enough effect in the signal ratio in the repeat runs, not every such curve was filed as active; the % refers to the signal ratio)
How it was run: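 Inhibition of glucocorticoid signalling is measured in HeLa cells with a GRE-controlled beta-lactamase reporter; cells are co-treated with compound and 5 nM dexamethasone (final) for 18 h before FRET substrate readout.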

[16] = target: Androgen receptor (Homo sapiens) (UniProt P10275); experiment: qHTS assay to identify small molecule antagonists of the androgen receptor (AR) signaling pathway (AID 743035; active = well fitted inhibition curve with a large enough effect in the signal ratio in the repeat runs, not every such curve was filed as active; the % refers to the signal ratio)
Sequence of Androgen receptor (Homo sapiens) (P10275 whole entry, looked up): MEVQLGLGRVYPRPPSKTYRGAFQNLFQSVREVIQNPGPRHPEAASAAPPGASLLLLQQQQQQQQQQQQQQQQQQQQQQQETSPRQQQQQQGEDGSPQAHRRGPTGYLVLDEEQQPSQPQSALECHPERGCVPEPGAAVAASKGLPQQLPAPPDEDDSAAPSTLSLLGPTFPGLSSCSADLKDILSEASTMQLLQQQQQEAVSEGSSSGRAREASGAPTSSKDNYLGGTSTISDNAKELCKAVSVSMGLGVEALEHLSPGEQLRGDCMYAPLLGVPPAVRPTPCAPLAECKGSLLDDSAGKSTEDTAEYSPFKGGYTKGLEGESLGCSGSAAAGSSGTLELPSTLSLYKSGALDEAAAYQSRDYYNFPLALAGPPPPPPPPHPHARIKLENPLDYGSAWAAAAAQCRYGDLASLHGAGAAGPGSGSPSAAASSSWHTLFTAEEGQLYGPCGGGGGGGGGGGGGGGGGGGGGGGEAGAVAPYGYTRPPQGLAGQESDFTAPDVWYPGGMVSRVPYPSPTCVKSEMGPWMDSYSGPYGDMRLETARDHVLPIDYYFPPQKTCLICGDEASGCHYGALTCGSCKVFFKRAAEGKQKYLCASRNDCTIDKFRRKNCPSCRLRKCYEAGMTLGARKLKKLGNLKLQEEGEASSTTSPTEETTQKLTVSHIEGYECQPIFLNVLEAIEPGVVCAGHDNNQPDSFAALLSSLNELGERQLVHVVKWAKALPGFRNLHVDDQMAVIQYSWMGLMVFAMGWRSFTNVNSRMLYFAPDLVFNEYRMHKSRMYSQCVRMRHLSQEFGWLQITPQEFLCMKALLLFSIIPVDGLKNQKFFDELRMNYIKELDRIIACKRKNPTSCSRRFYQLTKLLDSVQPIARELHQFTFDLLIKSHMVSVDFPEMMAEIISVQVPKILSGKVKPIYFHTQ
How it was run: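 Beta-lactamase FRET read (2 h RT incubation with LiveBLAzer B/G) following 16 h of compound plus R1881 treatment of AR-UAS-bla HEK293 cells, which had been pre-incubated 4 h at 37C.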

[17] = target: Androgen receptor (Homo sapiens) (UniProt P10275); experiment: qHTS assay to identify small molecule agonists of the androgen receptor (AR) signaling pathway (AID 743036; active = well fitted activation curve with a large enough effect in the signal ratio in the repeat runs, with a control signal flat, not every such curve was filed as active; the % refers to the signal ratio)
How it was run: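 AR-bla HEK293 cells, 2,000/well; 4 h preincubation 37C/5% CO2; compound (DMSO) 16 h at 37C; LiveBLAzer B/G FRET substrate 2 h RT; fluorescence intensity read-out.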

[18] = target: Androgen receptor (Homo sapiens) (UniProt P10275); experiment: qHTS assay to identify small molecule agonists of the androgen receptor (AR) signaling pathway using the MDA cell line (AID 743040; also: nearly all actives have a fitted effect of over 20% in size); conditions: MDA-kb2 AR-luc cells, MMTV luciferase, 16 h; at 70.3 µM (top of the series); stronger effect = higher value
How it was run: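 Luminescence from ONE-Glo, read after 30 min at room temperature, reflects MMTV-driven luciferase in MDA-kb2 cells (AR- and GR-responsive). Treatment lasted 16 h at 37C, 0% CO2.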

[19] = target: Androgen receptor (Homo sapiens) (UniProt P10275); experiment: qHTS assay to identify small molecule antagonists of the androgen receptor (AR) signaling pathway using the MDA cell line (AID 743042; also: nearly all actives have a fitted effect of over 55% in size)
How it was run: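 MDA-kb2 cells (human breast carcinoma, stably carrying an MMTV-luciferase reporter responsive to AR and GR) were plated at 3,000 cells/well and preincubated 5 hr at 37C, then given compound plus R1881 agonist for 16 h. ONE-Glo luminescence was read.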

OCc1ccc(Cl)cc1Cl
inactive: outcome [1] | Potency [2] | outcome [3] | outcome [4] | Potency [5] | outcome [6] | Potency [7] | Potency [8] | Potency [9] | Potency [10] | Potency [11] | Potency [12] | Potency [13]

COC(=O)/C=C\C(=O)OC
inactive: outcome [1] | Potency [2] | outcome [3] | outcome [4] | Potency [5] | outcome [6] | Potency [7] | outcome [14] | Potency [8] | Potency [9] | Potency [10] | Potency [11] | Potency [12] | Potency [13]

OC1CCCCC1
inactive: outcome [1] | Potency [2] | outcome [3] | outcome [4] | Potency [5] | outcome [6] | Potency [7] | outcome [14] | Potency [15] | Potency [8] | Potency [9] | Potency [10] | Potency [11] | Potency [12] | Potency [13]

CC(=O)OC/C=C(\C)CCC=C(C)C
inactive: outcome [1] | Potency [2] | outcome [3] | outcome [4] | Potency [5] | outcome [6] | Potency [7] | outcome [14] | Potency [15] | Potency [8] | Potency [9] | Potency [10] | Potency [11] | Potency [12] | Potency [13]

O=c1c(O)c(-c2ccc(O)c(O)c2)oc2cc(O)cc(O)c12
active: Potency [10] 54.5 µM and 27.5 µM and 61.1 µM | Potency [11] 30.7 µM and 24.5 µM and 61.1 µM
inactive: outcome [1] | Potency [2] | outcome [3] | outcome [4] | Potency [5] | outcome [6] | Potency [7] | Potency [8] | Potency [12] | Potency [13]

OCC(CO)(CO)CO
inactive: outcome [1] | Potency [2] | outcome [3] | outcome [4] | Potency [5] | outcome [6] | Potency [7] | Potency [8] | Potency [9] | Potency [10] | Potency [11] | Potency [12] | Potency [13]

O=C1CCCCCCCCCCC1
inactive: outcome [1] | Potency [2] | outcome [3] | outcome [4] | Potency [5] | outcome [6] | Potency [7] | outcome [14] | Potency [15] | Potency [8] | Potency [9] | Potency [10] | Potency [11] | Potency [12] | Potency [13]

CC(=O)c1nccs1
inactive: outcome [1] | Potency [2] | outcome [3] | outcome [4] | Potency [5] | outcome [6] | Potency [7] | outcome [14] | Potency [15] | Potency [8] | Potency [9] | Potency [10] | Potency [11] | Potency [12] | Potency [13]

NC(=O)NC(N)=O
inactive: outcome [1] | Potency [2] | outcome [3] | outcome [4] | Potency [5] | outcome [6] | Potency [7] | Potency [8] | Potency [9] | Potency [10] | Potency [11] | Potency [12] | Potency [13]

CCCOCC(C)O (stereo not given)
inactive: outcome [1] | Potency [2] | outcome [3] | outcome [4] | Potency [5] | outcome [6] | Potency [7] | Potency [8] | Potency [9] | Potency [10] | Potency [11] | Potency [12] | Potency [16] | Potency [17] | Potency [13] | Potency [19]
-0.141% (active) and -0.54% (inactive): activity change [18]

Cc1ncc(CO)c(CO)c1O
inactive: outcome [1] | Potency [2] | outcome [3] | outcome [4] | Potency [5] | outcome [6] | Potency [7] | Potency [8] | Potency [9] | Potency [10] | Potency [11] | Potency [12] | Potency [13]

O=C(Cl)c1ccc(C(=O)Cl)cc1
inactive: outcome [1] | Potency [2] | outcome [3] | outcome [4] | Potency [5] | outcome [6] | Potency [7] | outcome [14] | Potency [15] | Potency [8] | Potency [9] | Potency [10] | Potency [11] | Potency [12] | Potency [13]

— PubChem BioAssay (Tox21)
